Measured values as given in the supplement of paper PMC12819154, “High-throughput peptide-centric local stability assay extends protein–ligand identification to membrane proteins, tissues and bacteria” (Nature Structural & Molecular Biology, 2025).

compound: CN[C@@H]1C[C@H]2O[C@@](C)([C@@H]1OC)n1c3ccccc3c3c4c(c5c6ccccc6n2c5c31)C(=O)NC4 [staurosporine]; experiment: log2 fold change of tryptic peptide abundance, ligand vs vehicle (limited proteolysis) (log2 ratio); higher = more trypsin-susceptible (destabilized); settings: ligand concentration: 20 uM; sample: K562 cleared lysate; digestion: 4 min, 22 C (HT-PELSA RT4min, Orbitrap Astral)

Sequence of UniProt Q9BZL6 (Q9BZL6 whole entry): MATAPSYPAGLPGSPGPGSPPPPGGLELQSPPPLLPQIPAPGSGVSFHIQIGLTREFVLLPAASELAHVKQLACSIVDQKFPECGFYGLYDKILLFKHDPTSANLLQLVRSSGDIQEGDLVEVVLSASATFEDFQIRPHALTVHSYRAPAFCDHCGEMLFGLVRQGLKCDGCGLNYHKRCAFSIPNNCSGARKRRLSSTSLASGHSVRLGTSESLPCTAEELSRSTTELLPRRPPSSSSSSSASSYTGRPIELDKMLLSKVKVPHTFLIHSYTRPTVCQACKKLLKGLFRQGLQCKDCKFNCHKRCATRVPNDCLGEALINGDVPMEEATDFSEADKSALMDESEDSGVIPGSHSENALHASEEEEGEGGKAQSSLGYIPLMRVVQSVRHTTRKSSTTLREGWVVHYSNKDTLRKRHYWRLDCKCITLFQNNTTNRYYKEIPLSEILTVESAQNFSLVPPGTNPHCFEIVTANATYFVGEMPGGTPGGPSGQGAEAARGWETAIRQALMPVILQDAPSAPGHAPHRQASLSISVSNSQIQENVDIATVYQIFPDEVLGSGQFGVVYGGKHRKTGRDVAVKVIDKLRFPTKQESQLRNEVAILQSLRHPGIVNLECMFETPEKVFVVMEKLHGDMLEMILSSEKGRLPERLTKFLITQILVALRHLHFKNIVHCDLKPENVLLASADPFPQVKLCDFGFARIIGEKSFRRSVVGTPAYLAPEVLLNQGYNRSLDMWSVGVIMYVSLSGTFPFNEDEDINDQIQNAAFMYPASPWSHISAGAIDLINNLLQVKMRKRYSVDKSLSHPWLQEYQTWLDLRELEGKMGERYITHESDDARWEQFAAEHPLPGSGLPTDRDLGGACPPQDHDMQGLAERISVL
Sequence of UniProt P60842 (P60842 whole entry): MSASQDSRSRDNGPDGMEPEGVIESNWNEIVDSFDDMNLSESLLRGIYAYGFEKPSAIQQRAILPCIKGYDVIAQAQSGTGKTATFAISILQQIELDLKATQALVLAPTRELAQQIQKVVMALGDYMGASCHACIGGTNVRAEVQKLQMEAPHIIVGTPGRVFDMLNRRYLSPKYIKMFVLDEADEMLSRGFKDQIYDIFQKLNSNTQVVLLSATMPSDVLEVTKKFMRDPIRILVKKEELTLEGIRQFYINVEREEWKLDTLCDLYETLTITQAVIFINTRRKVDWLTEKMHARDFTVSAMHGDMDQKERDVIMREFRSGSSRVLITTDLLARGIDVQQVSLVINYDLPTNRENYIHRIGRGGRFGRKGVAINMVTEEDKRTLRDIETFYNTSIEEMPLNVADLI
Sequence of UniProt P09211 (P09211 whole entry, looked up): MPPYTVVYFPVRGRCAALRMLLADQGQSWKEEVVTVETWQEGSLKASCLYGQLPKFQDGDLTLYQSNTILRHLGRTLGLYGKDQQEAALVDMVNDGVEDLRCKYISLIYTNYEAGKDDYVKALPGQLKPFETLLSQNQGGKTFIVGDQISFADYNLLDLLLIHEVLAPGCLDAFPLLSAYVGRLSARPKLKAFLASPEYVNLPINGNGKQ
Sequence of UniProt Q99759 (Q99759 whole entry): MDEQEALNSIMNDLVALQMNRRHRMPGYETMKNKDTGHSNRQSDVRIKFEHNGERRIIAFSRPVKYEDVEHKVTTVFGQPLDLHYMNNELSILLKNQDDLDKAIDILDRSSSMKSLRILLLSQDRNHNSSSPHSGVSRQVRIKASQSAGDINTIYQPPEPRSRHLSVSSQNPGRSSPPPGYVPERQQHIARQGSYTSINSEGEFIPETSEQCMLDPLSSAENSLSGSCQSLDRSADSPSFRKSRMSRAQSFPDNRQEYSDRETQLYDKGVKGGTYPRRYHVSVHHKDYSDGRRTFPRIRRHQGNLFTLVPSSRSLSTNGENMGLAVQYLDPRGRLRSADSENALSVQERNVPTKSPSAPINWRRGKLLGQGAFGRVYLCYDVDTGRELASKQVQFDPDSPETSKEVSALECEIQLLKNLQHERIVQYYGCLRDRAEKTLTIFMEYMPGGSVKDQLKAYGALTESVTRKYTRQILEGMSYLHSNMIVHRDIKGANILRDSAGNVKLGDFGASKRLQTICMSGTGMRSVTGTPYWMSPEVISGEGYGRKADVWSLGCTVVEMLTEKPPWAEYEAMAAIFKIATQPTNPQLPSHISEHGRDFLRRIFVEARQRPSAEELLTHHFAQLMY
Sequence of UniProt Q9BZF3 (Q9BZF3 whole entry): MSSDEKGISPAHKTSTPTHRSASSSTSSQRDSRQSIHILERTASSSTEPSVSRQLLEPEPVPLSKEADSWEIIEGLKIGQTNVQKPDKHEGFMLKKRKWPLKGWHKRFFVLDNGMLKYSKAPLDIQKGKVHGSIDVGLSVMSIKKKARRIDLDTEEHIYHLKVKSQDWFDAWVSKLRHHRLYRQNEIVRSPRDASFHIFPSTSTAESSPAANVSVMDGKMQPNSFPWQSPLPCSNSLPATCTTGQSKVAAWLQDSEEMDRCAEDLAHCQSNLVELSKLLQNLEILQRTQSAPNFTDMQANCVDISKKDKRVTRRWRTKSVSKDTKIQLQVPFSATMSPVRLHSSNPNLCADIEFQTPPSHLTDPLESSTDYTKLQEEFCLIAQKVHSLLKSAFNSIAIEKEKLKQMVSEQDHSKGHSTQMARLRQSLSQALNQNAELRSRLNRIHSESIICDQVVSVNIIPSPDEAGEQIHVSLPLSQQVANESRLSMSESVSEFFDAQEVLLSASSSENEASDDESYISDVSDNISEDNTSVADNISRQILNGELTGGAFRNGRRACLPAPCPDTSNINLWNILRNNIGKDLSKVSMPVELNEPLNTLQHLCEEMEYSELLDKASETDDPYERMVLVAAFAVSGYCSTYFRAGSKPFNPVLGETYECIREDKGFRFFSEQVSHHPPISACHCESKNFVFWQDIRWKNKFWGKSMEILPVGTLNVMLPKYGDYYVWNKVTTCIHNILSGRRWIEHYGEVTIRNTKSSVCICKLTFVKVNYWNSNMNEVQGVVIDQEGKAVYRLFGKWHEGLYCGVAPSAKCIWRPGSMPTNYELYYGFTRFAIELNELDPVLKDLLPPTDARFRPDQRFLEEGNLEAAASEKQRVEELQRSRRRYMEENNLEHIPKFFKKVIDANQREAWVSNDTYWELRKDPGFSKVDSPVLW
Sequence of UniProt P12956 (P12956 whole entry): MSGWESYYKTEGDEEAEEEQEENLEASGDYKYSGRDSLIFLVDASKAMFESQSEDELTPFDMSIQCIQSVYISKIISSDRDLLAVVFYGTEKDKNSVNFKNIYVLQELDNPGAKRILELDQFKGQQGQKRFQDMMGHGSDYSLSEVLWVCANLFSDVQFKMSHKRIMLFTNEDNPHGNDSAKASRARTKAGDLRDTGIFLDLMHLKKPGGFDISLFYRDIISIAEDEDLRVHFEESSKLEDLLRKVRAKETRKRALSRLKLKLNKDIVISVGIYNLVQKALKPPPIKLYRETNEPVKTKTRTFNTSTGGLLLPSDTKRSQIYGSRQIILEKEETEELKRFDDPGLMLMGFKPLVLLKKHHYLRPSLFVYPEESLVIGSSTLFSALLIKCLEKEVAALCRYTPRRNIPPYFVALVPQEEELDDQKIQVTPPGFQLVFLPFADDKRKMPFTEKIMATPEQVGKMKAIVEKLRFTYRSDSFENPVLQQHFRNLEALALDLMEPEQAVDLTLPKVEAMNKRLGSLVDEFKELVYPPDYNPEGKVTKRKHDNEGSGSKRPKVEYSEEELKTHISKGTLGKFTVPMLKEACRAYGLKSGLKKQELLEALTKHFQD
Sequence of UniProt P45984 (P45984 whole entry, looked up): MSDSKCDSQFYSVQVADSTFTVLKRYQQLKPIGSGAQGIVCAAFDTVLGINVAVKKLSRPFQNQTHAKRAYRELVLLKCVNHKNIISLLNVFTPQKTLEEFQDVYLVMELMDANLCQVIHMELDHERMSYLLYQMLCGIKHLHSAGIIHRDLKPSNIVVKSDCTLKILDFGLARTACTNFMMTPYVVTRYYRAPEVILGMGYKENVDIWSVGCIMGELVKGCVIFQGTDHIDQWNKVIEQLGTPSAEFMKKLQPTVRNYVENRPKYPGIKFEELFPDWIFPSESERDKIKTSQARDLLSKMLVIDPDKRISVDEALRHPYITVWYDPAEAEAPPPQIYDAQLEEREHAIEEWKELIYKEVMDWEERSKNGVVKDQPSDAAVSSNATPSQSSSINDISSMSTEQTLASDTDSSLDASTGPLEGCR
Sequence of UniProt Q02040 (Q02040 whole entry): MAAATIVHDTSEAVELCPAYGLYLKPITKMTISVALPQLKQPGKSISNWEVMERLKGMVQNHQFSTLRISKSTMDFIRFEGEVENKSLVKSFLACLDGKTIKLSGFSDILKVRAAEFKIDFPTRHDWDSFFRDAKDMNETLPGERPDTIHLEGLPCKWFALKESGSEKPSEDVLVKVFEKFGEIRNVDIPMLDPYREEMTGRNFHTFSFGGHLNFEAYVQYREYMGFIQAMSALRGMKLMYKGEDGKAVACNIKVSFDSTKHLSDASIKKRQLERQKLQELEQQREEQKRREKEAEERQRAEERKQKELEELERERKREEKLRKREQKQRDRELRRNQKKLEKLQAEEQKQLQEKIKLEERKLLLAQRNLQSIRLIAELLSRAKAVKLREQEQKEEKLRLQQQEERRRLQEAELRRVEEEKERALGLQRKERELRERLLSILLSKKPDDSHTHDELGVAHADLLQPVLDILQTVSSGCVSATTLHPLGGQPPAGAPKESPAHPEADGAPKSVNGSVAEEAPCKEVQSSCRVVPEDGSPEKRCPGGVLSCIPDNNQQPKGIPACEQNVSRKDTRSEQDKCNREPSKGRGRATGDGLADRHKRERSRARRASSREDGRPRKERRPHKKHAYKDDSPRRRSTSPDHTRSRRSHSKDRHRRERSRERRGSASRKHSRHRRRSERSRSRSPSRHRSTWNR
Sequence of UniProt Q8TAC1 (Q8TAC1 whole entry): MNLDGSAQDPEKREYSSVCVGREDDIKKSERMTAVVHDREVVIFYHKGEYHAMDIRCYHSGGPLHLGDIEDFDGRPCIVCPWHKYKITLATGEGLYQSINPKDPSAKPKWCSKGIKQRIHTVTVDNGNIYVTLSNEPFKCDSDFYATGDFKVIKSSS

Target | log2 fold change
LATS1 (peptide sequence: QQSASYIPK, peptide start residue: 1021) (UniProt O95835) | -2.87
OSBPL9 (peptide sequence: VVLPTFILER, peptide start residue: 391) (UniProt Q96SU4) | 0.326
UniProt P06493 (peptide sequence: HPNIVSLQDVLMQDSR, peptide start residue: 60) | -1.19
UniProt Q9Y6E0 (peptide sequence: AANVLLSEHGEVK, peptide start residue: 159) | -1.21
ULK3 (peptide sequence: VIELPLRPLLSR, peptide start residue: 230) (UniProt Q6PHR2) | -1.32
MARS (peptide sequence: SCPVVQSSQHLFLDLPK, peptide start residue: 440) (UniProt P56192) | 0.233
XRCC6 (peptide sequence: LGSLVDEFK, peptide start residue: 518) (UniProt P12956) | -0.499
PRKAR2A (peptide sequence: GQYFGELALVTNKPR, peptide start residue: 333) (UniProt P13861) | 0.659
VRK1 (peptide sequence: DILLQGLK, peptide start residue: 322) (UniProt Q99986) | -0.866
UniProt Q02040 (peptide sequence: STMDFIR, peptide start residue: 72) | 0.414
OSBPL6 (peptide sequence: NFVFWQDIR, peptide start residue: 687) (UniProt Q9BZF3) | -1.81
UniProt Q16512 (peptide sequence: IADFGLCK, peptide start residue: 756) | -2.52
CCNB1 (peptide sequence: NVVMVNQGLTK, peptide start residue: 386) (UniProt P14635) | -1.47
UniProt Q99759 (peptide sequence: SPSAPINWR, peptide start residue: 355) | -2.28
RFESD (peptide sequence: EYSSVCVGREDDIK, peptide start residue: 14) (UniProt Q8TAC1) | 0.768
UniProt O75153 (peptide sequence: VVEEPYTVR, peptide start residue: 118) | 0.461
UniProt P62269 (peptide sequence: KADIDLTKR, peptide start residue: 47) | 0.394
NSUN2 (peptide sequence: LAQEGIYTLYPFINSR, peptide start residue: 603) (UniProt Q08J23) | -0.339
AP2B1 (peptide sequence: VIAAMTVGK, peptide start residue: 37) (UniProt P63010) | 0.277
SRM (peptide sequence: AAFVLPEFAR, peptide start residue: 286) (UniProt P19623) | 0.362
UniProt P60842 (peptide sequence: ATQALVLAPTR, peptide start residue: 100) | 0.334
GSTP1 (peptide sequence: MPPYTVVYFPVRGR, peptide start residue: 1) (UniProt P09211) | 0.55
UniProt P45984 (peptide sequence: DLKPSNIVVK, peptide start residue: 151) | -2.08
PRKD2 (peptide sequence: LSSTSLASGHSVR, peptide start residue: 196) (UniProt Q9BZL6) | 1.18
EIF4A3 (peptide sequence: ETQALILAPTR, peptide start residue: 106) (UniProt P38919) | 0.375
MASTL (peptide sequence: IAVPKPPSIEEFSIVKPISR, peptide start residue: 24) (UniProt Q96GX5) | -1.05
